Screening results from PubChem BioAssay.
Hits are enriched below; roughly 9.4% of the tested compounds scored in any of these assays.
ELG1 genotoxic = inducers of genotoxicity in HEK293T ELG1-luciferase cells; HEK293T ELG1-luciferase reporter, luminescence, 16 h; Potency, µM (top dose mostly 46 µM), for the others: top-dose activity change, positive = activation, most hits filed as activators; hit rate 1.3% among 330,000; AID 504466; further: % of control where 0% means no effect; nearly all actives have a fitted effect of over 60% in size
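HEK293T cells expressing luciferase-tagged ELG1 were treated with compound or DMSO for 16 hr at 37°C. Luciferase activity was then read after 30 min with ONE-Glo at room temperature; rising signal flags genetic stress.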
FLuc modulator = inhibits or activates purified firefly luciferase, miR-21 counter-screen. P08659. purified FLuc, Km substrates, luminescence inhibition. Potency, µM (series often up to 57.5 µM), for the others: at the highest dose activity change, negative = inhibition, most hits filed as inhibitors. hit rate 6.9% among 360,000. AID 588342;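 further: plate controls were vehicle for no effect and reference inhibitor for full effect; nearly all actives have a fitted effect of over 55% in size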
Target sequence (P08659 whole entry, looked up): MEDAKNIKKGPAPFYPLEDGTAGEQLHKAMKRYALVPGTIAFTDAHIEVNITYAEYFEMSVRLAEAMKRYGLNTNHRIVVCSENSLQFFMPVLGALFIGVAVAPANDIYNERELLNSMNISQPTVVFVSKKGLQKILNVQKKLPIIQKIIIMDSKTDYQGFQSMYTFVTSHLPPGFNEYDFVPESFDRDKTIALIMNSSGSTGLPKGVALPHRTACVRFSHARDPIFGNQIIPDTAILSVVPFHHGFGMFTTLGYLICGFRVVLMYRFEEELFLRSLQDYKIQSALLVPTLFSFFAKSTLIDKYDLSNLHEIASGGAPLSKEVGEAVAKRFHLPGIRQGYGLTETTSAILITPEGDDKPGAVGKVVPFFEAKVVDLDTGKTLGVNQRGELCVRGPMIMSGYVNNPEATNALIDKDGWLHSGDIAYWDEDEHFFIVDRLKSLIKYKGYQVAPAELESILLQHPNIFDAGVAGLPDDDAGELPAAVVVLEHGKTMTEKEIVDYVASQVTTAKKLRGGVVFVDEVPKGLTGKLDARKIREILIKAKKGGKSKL
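Purified P. pyralis luciferase, 10 nM final, with Km-level 10 uM D-luciferin and 10 uM ATP in 50 mM Tris acetate pH 7.5, 10 mM Mg acetate, 0.01% Tween-20, 0.05% BSA; 6-point qHTS titration about 60 µM downward; luminescence read.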
Rab9 prom act = activators of Rab9 promoter. Potency, µM (titrated, usually from 9.22 µM), inactives show at the highest dose activation, negative = inhibition, usual class: activators. Huh7 Rab9 promoter-luciferase reporter, luminescence, 24 h. hit rate 2.8% among 320,000. AID 485297; further: % of control where 0% means no effect; nearly all actives have a fitted effect of over 60% in size
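Steps: seed 1500 Huh7 Rab9-luc cells per well, rest 2 h at 37 °C; add compound in DMSO; incubate 24 h; add luciferase reagent, 10 min ambient; read luminescence.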
SMN2 splice enh = SMN2 splice variant enhancement | hit rate 2.8% among 210,000 | HEK293 SMN2-luciferase splicing reporter, luminescence, 30-36 h | Potency, µM (top dose mostly 46.1 µM), for inactives: top-dose activity change, positive = activation, hits mostly activators; further: % of control where 0% means no effect; nearly all actives have a fitted effect of over 55% in size
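HEK293 cells carry an SMN2 […]–luciferase reporter in which exon 7 inclusion puts luciferase in frame. Cells were plated 10-12 h before compound addition, then incubated 30-36 h at 37C. ONE-Glo luminescence was read; sodium butyrate at 4.5 mM final served as control.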
NPC1 promoter act = NPC1 promoter activation. hit rate 2.4% among 320,000. Potency, µM (highest dose often 9.22 µM), for inactives: at the highest dose activation, actives largely listed as activators. AID 485313. Huh7 NPC1 promoter luciferase reporter, 24 h; further: % of control where 0% means no effect; nearly all actives have a fitted effect of over 60% in size
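Stably transfected Huh7 (NPC1 promoter→luciferase), 1500 cells/well in Opti-MEM + 10% FBS, 2 h settle, then compound 24 h at 37 °C. Luminescence after 10 min with Amplite reagent.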
ELG1 DNA repair = blocks ELG1-dependent DNA repair in HEK293T cells | AID 504467 | hit rate 2.3% among 330,000 | HEK293T ELG1-luciferase reporter, luminescence, 16 h; DNA damage induced by 5-fluorouridine | Potency, µM (series often up to 46.1 µM), for the others: at the highest dose activity change, negative = inhibition, most hits filed as inhibitors; further: on the % scale 0 is the no-effect control and ±100 the full control effect; nearly all actives have a fitted effect of over 55% in size
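5-Fluorouridine DNA damage + compound/DMSO, 2,000 cells/well, 16 h, 37 °C/5% CO2. ONE-Glo, 30 min RT, luminescence. Readout = decrease in reporter signal.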
* marks the source's active call; other numbers are inactive results; u = inconclusive; x = no result shown; [ ] = dose if it differs, or a comment. The call rests on the fitted dose curve; in most records, active means well fitted curve in the direction sought with a large enough effect; inconclusive means small, poorly fitted or top-dose-only effect, or another doubt; inactive means no such curve, though single readings can be large; an effect the other way counts as inactive or inconclusive. Potency means the concentration at half of the fitted maximal effect.

SMILES | ELG1 genotoxic | FLuc modulator | Rab9 prom act | SMN2 splice enh | NPC1 promoter act | ELG1 DNA repair
COc1ccc(NC(=O)C(c2ccc(C)cc2)N(C)C(=O)/C=C\c2ccc3c(c2)OCO3)cc1 (configuration not stated) | x | -1% | x | 4% | x | x
COc1cc(CN2CCN(C(=O)c3ccc(-c4ccccc4)cc3)CC2)cc(OC)c1OC | u | 21µM* | 12% | x | 6% | u
Cc1cccc(NC(=O)CSc2nnc(NC(=O)c3ccc(S(=O)(=O)N4CCOCC4)cc3)s2)c1C | 2% | u | -3% | 28% | 4% | u
CC1C/C(=C/c2cccn2C)C(=O)/C(=C/c2cccn2C)C1 (configuration not stated) | 2% | u | -5% | -14% | -9% | u
COc1ccc(O)c(/C=C(\C#N)C(=O)Nc2cccnc2)c1 | u | 4.8µM* | 21% | 5% | 8% | u
Cc1cccc(CCNC(=O)c2cccc(N3CCCC3=O)c2)c1 | u | 11µM* | 2.5µM* | x | 1.4µM* | u
C/C(=N\NC(=O)c1cccc(N/N=C(\C)c2ccncc2)c1)c1ccncc1 | -5% | u | 19% | 9% | 6% | u
COc1cc(OC)c(NC(=O)c2ccc3c(c2)N(Cc2ccc(C)cc2)CCS3)cc1Cl | x | -2% | x | -5% | x | x
N/C(=N\OC(=O)c1cccc2ccccc12)c1cccc([N+](=O)[O-])c1 | 1% | u | 15% | 13% | 12% | 7%
COc1ccc(C(=O)N/N=C/c2cccnc2)cc1 | u | 15µM* | 21% | x | u | u
NCCNc1cccc2ccccc12 | x | x | x | -11% | x | x
CC(C)OC(=O)c1ccc(NC(=O)c2ccco2)cc1 | 2.8µM* | 13µM* | 3.2µM* | x | 2.5µM* | u
C/C(CC/C(C)=N/O)=N/O | x | x | x | -10%[9.22 µM] | x | x
COc1ccc(C(=O)Nc2cccc(C(C)=O)c2)c(OC)c1OC | u | 12µM* | 23% | -3% | 20% | u
C/C=C1\C(=O)C[C@H]2[C@@H]3CCC4=CC(=O)CC[C@]4(C)[C@H]3CC[C@]12C | x | x | x | -35% | x | x
Cn1nnnc1SCC(=O)NC1CCCC1 | 1% | -1% | -1% | x | 0% | 7%
COc1cc2c(cc1NC(=O)Nc1ccc(C)cc1)oc1ccccc12 | 2% | -15% | 23% | -8% | 16% | u
Cc1ccc(C(=O)C(C(=O)/C=C/c2ccccc2)=C2SCCCS2)cc1 | -12% | -8% | -17% | -81% | -13% | 18µM*
C[C@H](Cc1ccccc1)Nc1ncnc2c1ncn2[C@@H]1O[C@H](CO)[C@H](O)[C@H]1O | x | x | x | 5% | x | x
CCOC(=O)c1oc2nc3c(cc2c1N)COC(C)(C)C3 | 3% | -5% | 5% | 16% | 25% | u
Cc1cc2ncc(-c3ncc(C(F)(F)F)cc3Cl)cn2n1 | u | 1.3µM* | 0.4µM* | 1.3µM* | 0.71µM* | u
Clc1ccccc1CNCCCSc1nnnn1-c1ccccc1 | x | -10% | x | x | x | x
Cc1ccc2nc(Cl)c3cc(C(=O)N(C)C4CCCCC4)sc3c2c1 | x | -2% | x | -2% | x | x
C/C(=N\OC(=O)c1ccc(C)cc1)c1sc(C)nc1C | 0% | 2.7µM* | -2% | -10% | -4% | 2%
CC(=O)Nc1ccc(C(=O)N/N=C/c2ccccc2OCc2ccccc2)cc1 | 0% | 17µM* | 0% | 2% | -8% | u
SMILES | ELG1 genotoxic | FLuc modulator | Rab9 prom act | SMN2 splice enh | NPC1 promoter act | ELG1 DNA repair
c1ccc(-c2nnc(CSc3nnc(-c4cccs4)o3)o2)cc1 | 5% | -2% | -7% | 7% | -4% | -3%
COc1ccc(C(c2c(O)cc(C)n(Cc3ccco3)c2=O)N2CCCCC2)cc1OC (configuration not stated) | x | 2% | x | x | x | x
Cc1cccc(-n2ncc(C(=O)NCc3ccco3)c2C2CCN(C(=O)OC(C)(C)C)CC2)c1 | x | -5% | x | x | x | x
Cc1cc(C)nc(Nc2n[nH]c(-c3ccc(C(C)(C)C)cc3)n2)n1 | 3% | 1.7µM* | -4% | -56% | 12% | -13%
COc1ccc(/C=C/C(=O)NC(=S)NNC(=O)c2cc(OC)c(OC)c(OC)c2)cc1 | 0% | u | -1% | x | -3% | 7.3µM*
CCOC(=O)N=Nc1c2ccccc2c2nc3no[nH]c3nc12 | -7% | -3% | -40% | -113% | -40% | 1.5µM*
COc1cccc(OCC(O)CN2CCC(CN3C(=O)c4cccc5cccc(c45)C3=O)CC2)c1 (configuration not stated) | -8% | 5% | -11% | -42% | -4% | u
Cc1nnc(NC(=O)c2cc3ccccc3o2)s1 | u | 6µM* | u | x | u | u
CC(C)(C)c1csc(NC(=O)C2COc3ccccc3O2)n1 (configuration not stated) | u | 15µM* | u | x | u | u
S=C(NCc1ccco1)Nc1cccc(Cl)c1Cl | -1% | -11% | -7% | x | -2% | 15µM*
COc1ccc(OC)c(Cc2nnc(CCC(=O)NCc3ccsc3)o2)c1 | 8% | u | 0% | x | 0% | u
O=C(Nc1ccc(CN2CCOCC2)cc1)c1ccc(-c2cc(Cl)ccc2Cl)o1 | -20% | u | -2% | -65% | -2% | 23µM*
Cc1ccc(-c2cc(=O)c3cc(Cl)ccc3[nH]2)cc1 | u | 0.54µM* | 4µM* | x | u | u
CCC(=O)N1CCc2cc(Br)cc(S(=O)(=O)N(CC)Cc3ccccc3)c21 | x | 5% | x | 6% | x | x
Cc1ccc(CSc2nnc(SCC(=O)N/N=C/c3ccc(C(=O)O)cc3)s2)cc1 | 6% | 0.24µM* | -1% | x | -2% | u
O=C(Nc1n[nH]c(=S)s1)c1ccco1 | 3% | -4% | 24% | x | 0% | 12%
CC12CCC(=O)C=C1CCC1C2C(O)CC2(C)C1CCC2(O)C(=O)CO (configuration not stated) | 7% | 3% | 5% | x | -3% | 21%
O=C(Nc1ccc(CN2CCCCC2)cc1)c1cccc(F)c1 | u | u | 23% | 20% | 16% | u
COc1ccccc1NC(=O)c1cc2ccc(O)cc2o/c1=N\O | 3% | 5.4µM* | -2% | 10% | 1% | -9%
